ERK AVP inh: blocks ERK signaling stimulated by vasopressin; HEK293-V1b, vasopressin-stimulated pERK AlphaScreen; Potency, µM (doses to about 57.5 µM), for the others: at the top dose activity, negative = inhibition, actives largely listed as inhibitors; actives 0.99% (n = 72,000); further: potency means the concentration at half of the fitted maximal effect; on the % scale 0 is the no-effect control and ±100 the full control effect; nearly all actives have a fitted effect of over 55% in size
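V1b-HEK293 cells; cpd 30 min 37C; 25 nM vasopressin 5 min; lyse 10 min; AlphaScreen beads 5 hr RT. Normalized to DMSO basal and 25 nM vasopressin; AC50 by Hill fit.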
Hsp90 Hop PPI: changes Hsp90-Hop TPR2A binding signal, up or down; AID 595; Potency, µM (doses to about 57 µM), inactives show at the highest dose activity change, negative = inhibition; actives 0.44% (n = 71,000); AlphaScreen TPR2A-His6 binding biotin-Hsp90 C-terminal peptide; active means well fitted curve in either direction with a large enough effect; inconclusive means small, poorly fitted or top-dose-only effect, or another doubt; further: potency means the concentration at half of the fitted maximal effect; on the % scale 0 is the no-effect control and ±100 the full control effect
YjeE inh: displaces an ADP probe from E. coli YjeE (TsaE); P0AF67; purified YjeE enzyme, qHTS inhibition assay; Potency, µM; actives 0.05% (n = 71,000)
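Purified YjeE (10 uM) with BODIPY Texas Red-labeled ADP probe (2 uM); compounds pin-transferred, 15 min at room temperature. Binding inhibition read as decreased fluorescence polarization; ADP titration as control.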
Tau filament bind: binders of human tau filaments; Potency, µM (series often up to 57.1 µM), for the others: at the top dose activity change, negative = inhibition; recombinant tau filaments, thioflavin S fluorescence, 15 h; filaments grown with octadecylsulfate alongside compound; P10636; actives 2% (n = 71,000);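 further: potency means the concentration at half of the fitted maximal effect; on the % scale 0 is the no-effect control and ±100 the full control effect; actives lower thioflavin S fluorescence by blocking filaments or displacing dye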
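His-tagged recombinant human tau (exons 2, 3 and 10 included), 1 uM, was induced to fibrillize by 30 uM sodium octadecylsulfate with compound present. After 15 h at 37 C, thioflavine S fluorescence (ex 450, em 510 nm) was read.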
15-hLO inh: inhibitors of human 15-lipoxygenase (ALOX15); P16050; purified 15hLO-1, xylenol orange hydroperoxide absorbance; Potency, µM (doses to about 57.1 µM), without a hit: top-dose activity change, negative = inhibition, hits mostly inhibitors; actives 1.4% (n = 74,000); AID 887; further: potency means the concentration at half of the fitted maximal effect; on the % scale 0 is the no-effect control and ±100 the full control effect; nearly all actives have a fitted effect of over 55% in size
Target sequence (P16050 whole entry, looked up): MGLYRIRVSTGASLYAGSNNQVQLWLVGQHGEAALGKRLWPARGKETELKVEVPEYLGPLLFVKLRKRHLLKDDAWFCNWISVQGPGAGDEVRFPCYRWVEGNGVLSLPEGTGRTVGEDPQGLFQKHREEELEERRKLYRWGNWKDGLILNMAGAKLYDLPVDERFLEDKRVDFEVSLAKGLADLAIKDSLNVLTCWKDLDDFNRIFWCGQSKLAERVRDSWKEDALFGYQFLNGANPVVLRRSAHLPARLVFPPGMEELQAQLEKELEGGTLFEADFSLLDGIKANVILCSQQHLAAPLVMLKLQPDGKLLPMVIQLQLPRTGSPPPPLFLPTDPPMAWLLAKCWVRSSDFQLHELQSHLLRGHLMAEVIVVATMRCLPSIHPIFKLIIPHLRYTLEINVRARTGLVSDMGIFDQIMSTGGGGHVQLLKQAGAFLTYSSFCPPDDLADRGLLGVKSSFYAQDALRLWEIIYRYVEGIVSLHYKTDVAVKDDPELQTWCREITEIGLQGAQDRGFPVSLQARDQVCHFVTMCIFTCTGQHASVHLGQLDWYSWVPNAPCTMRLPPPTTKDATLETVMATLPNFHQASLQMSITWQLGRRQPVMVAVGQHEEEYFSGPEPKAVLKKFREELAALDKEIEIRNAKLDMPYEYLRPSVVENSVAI
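Inhibition is scored from a chromogenic endpoint. After 15 min enzyme-compound contact, arachidonic acid (50 uM final) reacts 6 min with 40 nM 15hLO-1 at room temperature, then Fe-XO reagent is added for 30 min and absorbance ratio recorded.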
DNA Pol III inh: inhibitors of bacterial DNA polymerase III holoenzyme. Potency, µM (top dose mostly 57.1 µM), without a hit: at the top dose activity change, negative = inhibition. reconstituted DNA polymerase III holoenzyme replication, biochemical. AID 603. actives 0.25% (n = 71,000); further: potency means the concentration at half of the fitted maximal effect; on the % scale 0 is the no-effect control and ±100 the full control effect
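Reconstituted *E. coli* holoenzyme (0.35 nM Pol III, 1 nM beta, 154 nM SSB, 2 nM primase) was preincubated with compound for 15 min at RT. Synthesis on 1.4 nM ssM13Gori ran 35 min, then was stopped with PicoGreen/EDTA and read as dsDNA fluorescence.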
* = called active by the depositor; i = inactive; ? = inconclusive; / = no result given; [ ] = remark or other dose. Shown are actives, neighbours in structure and some others; about 4.2% of the full set was active somewhere. Unless noted, the call rests on the fitted dose curve; in most records, active means well fitted curve in the direction sought with a large enough effect; inconclusive means small, poorly fitted or top-dose-only effect, or another doubt; inactive means no such curve, though single readings can be large; an effect the other way counts as inactive or inconclusive.

SMILES | ERK AVP inh | Hsp90 Hop PPI | YjeE inh | Tau filament bind | 15-hLO inh | DNA Pol III inh
COc1ccc(Cl)cc1NC(=O)C1CCCN(S(=O)(=O)c2cccc3nonc23)C1 (stereo not drawn) | -4.2% | -7.9% | i | 25.1µM* | -5.1% | 7.9%
O=C(Nc1nc(-c2ccc(Cl)s2)cs1)c1cccs1 | 10µM* | 17.1% | i | -25.4% | 25.1µM* | -2.4%
COc1ccccc1-c1nccc(NCc2ccccc2)n1 | 1.4% | -9.7% | i | 1.9% | -10.5% | -8.3%
CCOc1cc(-c2c(C#N)c(N)nc3c2CCCC3)ccc1O | 16.6% | -0.4% | i | 5.7% | -8.6% | -6.2%
Cc1cccc(S(=O)(=O)c2c(N)n(Cc3ccco3)c3nc4ccccc4nc23)c1 | -8.3% | 3.4% | i | 374.4% | ? | -2.5%
CCOC(=O)C1=C(C)NC(=O)NC1c1ccco1 (stereo not drawn) | 9.1% | -3.9% | i | 5.5% | -12.4% | -14.3%
CC(=O)N1CCN(c2ccc(NCc3ccc(C)s3)cc2)CC1 | -3.0% | -3.8%[2.3 µM] | i | ? | 10µM* | 1.5%
O=C(Nc1ccon1)c1sc2cc(F)ccc2c1Cl | 5.8% | -0.4% | i | 30.6% | 3.4% | -2.5%
Cc1nc(N2CCN(c3ccccc3)CC2)c2c3c(sc2n1)CCC3 | 0.3% | -5.6% | i | 33.9% | ? | 0.1%
C[C@H](NCCC(c1ccccc1)c1ccccc1)c1ccccc1 | -5.0%[25.7 µM] | -2.1%[26 µM] | i | 21.3%[25.6 µM] | -8.7%[25.6 µM] | 0.9%[25.6 µM]
COc1ccccc1C(=O)Nc1ccc(N2CCN(S(C)(=O)=O)CC2)cc1 | -6.8% | -1.5% | i | -0.2% | 0.5% | -11.8%
CC(C)COC(=O)c1cc(-c2ccc(/C=N/n3cnnc3)o2)ccc1Cl | -22.2% | -5.2% | i | 25.1µM* | 3.0% | -5.7%
N#Cc1cccc(-c2nccc(NCc3cccnc3)n2)c1 | 15.8µM* | 6.0% | i | -8.1% | ? | -14.1%
COc1ccc(C(=O)Oc2c(CN3CCOCC3)cc(Cl)c3cccnc23)cc1 | -12.2% | -26.0% | i | 3.2% | -2.6% | -1.1%
COc1cccc(-c2nc(NCc3cccs3)c3ccccc3n2)c1 | 31.6µM* | 14.2% | i | 33.6% | 1.4% | 12.1%
N#Cc1c2c(c(=S)n(-c3ccccc3)c1N)CCCC2 | 8.1% | -17.8%[11 µM] | i | 339.5%[11.4 µM] | 1.58µM* | -16.1%[11.4 µM]
COc1ccc(OC)c(NC(=O)CCN2CCCCC2)c1 | -28.3% | -5.9% | i | -11.3% | 8.3% | -0.8%
CCn1c(=O)cc(OCC(=O)N2CCN(C(=O)c3ccco3)CC2)c2ccccc21 | 35.4% | ? | i | -3.0% | 1.3% | -7.8%
O=c1c(-c2ccccc2)nc2cnc(N3CCNCC3)nc2n1-c1ccccc1 | 13.6% | 2.5% | i | 3.7% | 0.316µM* | -3.3%
O=C(Cc1cccs1)Nc1cccc(C(=O)Nc2ccco2)c1 | -27.6% | -3.0% | i | 3.4% | 1.4% | 2.7%
COc1ccc(-n2c(=O)c(-c3ccc(Cl)cc3)nc3cnc(N4CCNCC4)nc32)cc1 | -19.7% | 4.5% | i | 3.98µM* | 0.6% | -9.5%
Nc1nc(CN2CCN(c3ccccc3)CC2)nc(N2CCCc3ccccc32)n1 | -23.0% | -15.5% | i | -6.3% | 4.3% | 4.8%
Cc1cccc(Nc2nc(-c3ccccn3)cs2)n1 | -7.3% | -7.8% | i | -2.5% | 0.6% | -5.7%
O=C(Nc1nc2ccc(Cl)cc2s1)c1ccc(Br)o1 | -9.2% | -1.6%[11 µM] | i | 59.5%[11.4 µM] | -7.6%[11.4 µM] | -15.4%[11.4 µM]
CO[C@@H]1/C=C\O[C@]2(C)Oc3c(C)c(O)c4c(O)c(c(CN5CCN(C)CC5)c(O)c4c3C2=O)NC(=O)/C(C)=C\C=C[C@@H](C)[C@@H](O)[C@H](C)[C@@H](O)[C@H](C)[C@H](OC(C)=O)[C@@H]1C | -1.1%[11.5 µM] | -16.6%[11 µM] | i | 3.4%[11.4 µM] | ? | -5.8%[11.4 µM]
SMILES | ERK AVP inh | Hsp90 Hop PPI | YjeE inh | Tau filament bind | 15-hLO inh | DNA Pol III inh
CCC(Cl)CC(Cl)C(Cl)C(Cl)C(Cl)C(C)Cl (stereo not drawn) | 64.2% | 31.6µM* | i | -3.9% | -1.9% | -6.2%
CCOC(=O)Cn1c(=O)sc2ccccc21 | -1.1% | -1.6% | i | 9.7% | 6.6% | -0.8%
COCCSc1nnc(-c2cccc(C#N)c2)n1C | -18.9% | 1.2% | i | 0.0% | -0.7% | -6.4%
O=C(Nc1nc(-c2ccccn2)cs1)c1ccc(Cl)s1 | / | 7.94µM* | i | 118.3% | 41.9% | -3.4%
COc1ccc(C2CC(=O)N3CN(Cc4ccco4)CSC3=C2C#N)cc1 (stereo not drawn) | -14.2% | -5.0% | i | 4.1% | ? | -3.5%
Cc1ccc(-c2cc(C(=O)NC3=NCCS3)c3cc(Br)ccc3n2)o1 | -27.4% | -20.0% | i | 12.6µM* | 12.6µM* | -2.8%
Cc1ccc2oc(-c3ccccc3)c(O)c(=O)c2c1 | 26.4% | 5.2% | i | 31.6µM* | 4.9%[25.6 µM] | -3.1%
Clc1ccccc1-c1cncnc1NCc1cccs1 | ? | -5.7% | i | -10.0% | ? | -3.6%
C[C@@H]1CC[C@@H]2C(=O)N3[C@@H](CC[C@@H](C)[C@@H]3c3ccc(-c4ccco4)cc3)C(=O)N2[C@H]1c1ccc(-c2ccco2)cc1 | 2.7%[11.5 µM] | / | / | / | -12.7%[11.4 µM] | /
Cc1ccc(-c2csc(NC(=O)c3ccno3)n2)cc1 | -27.0% | -10.8% | i | 31.6µM* | -18.3% | -8.0%
CC1C=Cc2ccccc2N1C(=O)c1ccccc1 (stereo not drawn) | 6.4% | 3.3% | i | -4.6% | -2.4% | -7.3%
CCCS(=O)(=O)N1CCC(C(=O)c2cccc(C(F)(F)F)c2)CC1 | -3.6% | 5.6% | i | -4.3% | -6.0% | -6.0%
CC(CNC(=O)C1CCCCC1)NC(=O)C1CCCCC1 (stereo not drawn) | 1.4% | -2.5% | i | -6.7% | 2.3% | 8.3%
NC(Cc1cc(I)c(Oc2cc(I)c(O)c(I)c2)c(I)c1)C(=O)O (stereo not drawn) | 9.2% | / | / | / | 12.6µM* | /
CCOc1ccc(C(=O)Nc2ccc(N3CCCC3)cc2)cc1 | -6.0% | ? | i | 10µM* | ? | -7.6%
CC(C)(C)c1cc(CN2CCCC(O)C2)c(O)c(C(C)(C)C)c1 (stereo not drawn) | ? | -9.2%[11 µM] | i | 5.01µM* | -21.4%[11.4 µM] | -5.6%[11.4 µM]
c1cc2c(cc1-c1cnc3n1CCC3)OCCO2 | 15.8µM* | -5.7% | i | -0.7% | 25.0% | ?
CCOc1ccc(-n2c(SCC(=O)NCc3ccco3)nc3c([nH]c4ccccc43)c2=O)cc1 | -10.6% | -0.1% | i | i | -12.2% | -4.3%
